From PubChem BioAssay
A selection: hits, their analogues and other compounds. The true share with any hit is near 10%.
INS promoter inh = TRM-6 insulin promoter activity inhibition; TRM-6 cells (human fetal islet line), insulin promoter-eGFP reporter, imaging; reporter expression induced with tamoxifen; actives 0.9% (n = 130,000); inhibition, % at 2 µM;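 active = inhibition above the mean plus 3 SD, with well images judged a real hit on visual review, cut at about 60% in these data, passing the limit was not always enough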
PTEN del growth = PTEN-deleted cell growth suppression. HCT116 PTEN-null viability, CellTiter-Glo, 60 h; active compounds read low. viability, % at 10 µM. actives 1.2% (n = 140,000);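 active = viability at or below a set limit, 4 SD under the median of all tested compounds, cut at about 3.7% in these data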;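 also: PTEN knockout HCT116 line with beta catenin targeted HCT116 as companion control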
HCT116 bCat-KO = beta-catenin-lacking colon tumor cell growth suppression; HCT116 beta-catenin knockout viability, CellTiter-Glo, 60 h; active compounds read low; viability, % at 10 µM; actives 1.5% (n = 140,000);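 active = viability at or under a set limit, the compound median less 4 SD, cut at about 6% in these data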;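 also: 0% = Hyamine 1622 control at 20 µM and 100% = untreated cell control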
L major viab = reduces viability of Leishmania major promastigotes. resazurin fluorescence viability. inhibition, % at 10 µM. actives 9% (n = 200,000); in the data active = inhibition above about 50%;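 also: promastigotes grown with compound for 44 hours at 28 °C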
ROMK mod = modulators of human ROMK potassium channel | B-score at 10 µM | Tet-inducible ROMK, thallium flux fluorescence; actives lie on both sides | actives 2% (n = 130,000);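 active = signal ratio slope over the read window, or its plate-corrected B-score, at least 3 SD from the plate mean, either direction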;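 also: B-score of the F/F0 ratio slope over 7 to 12 s after thallium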
p97 ATPase inh = blocks human p97 ATPase activity. P55072. recombinant p97 ATPase, Kinase-Glo ATP luminescence, 3 h. inhibition, % at 8 µM. actives 0.42% (n = 220,000); in the data active = inhibition above about 15%;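 also: 0% = DMSO vehicle and 100% = wells lacking enzyme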
Target sequence (P55072 whole entry, looked up): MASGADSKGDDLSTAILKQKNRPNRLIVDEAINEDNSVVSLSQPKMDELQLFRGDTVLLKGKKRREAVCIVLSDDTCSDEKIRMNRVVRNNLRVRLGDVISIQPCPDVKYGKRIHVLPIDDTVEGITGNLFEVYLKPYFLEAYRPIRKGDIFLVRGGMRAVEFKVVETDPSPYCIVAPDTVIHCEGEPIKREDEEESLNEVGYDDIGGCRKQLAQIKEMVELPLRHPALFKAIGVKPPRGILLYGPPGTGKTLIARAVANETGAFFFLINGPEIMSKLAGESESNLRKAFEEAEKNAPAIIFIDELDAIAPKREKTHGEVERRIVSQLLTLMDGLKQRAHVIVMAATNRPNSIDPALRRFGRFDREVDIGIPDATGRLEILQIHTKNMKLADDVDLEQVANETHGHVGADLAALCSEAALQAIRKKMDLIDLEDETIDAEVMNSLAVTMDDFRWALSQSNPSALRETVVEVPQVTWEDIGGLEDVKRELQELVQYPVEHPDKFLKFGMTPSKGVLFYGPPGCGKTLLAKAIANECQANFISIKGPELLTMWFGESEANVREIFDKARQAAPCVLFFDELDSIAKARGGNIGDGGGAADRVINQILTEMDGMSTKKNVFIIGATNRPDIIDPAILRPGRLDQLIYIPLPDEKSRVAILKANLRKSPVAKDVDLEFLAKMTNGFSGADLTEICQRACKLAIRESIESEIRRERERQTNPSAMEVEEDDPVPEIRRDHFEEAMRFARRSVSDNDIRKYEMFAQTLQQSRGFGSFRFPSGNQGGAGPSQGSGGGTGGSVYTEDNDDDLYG
* marks the source's active call; other numbers are inactive results; nt = not tested or not shown; ! = not confirmed by another sample.

SMILES | INS promoter inh | PTEN del growth | HCT116 bCat-KO | L major viab | ROMK mod | p97 ATPase inh
O=C(Cc1ccc(-n2cccc2)cc1)NCc1ccccc1Cl | -3 | 26 | 30 | 0 | 0.99 | 3
CCOC(=O)C(=CNc1ccc(OC)cc1[N+](=O)[O-])C(=O)OCC | nt | nt | nt | nt | nt | 1
COc1ccc(/C=C(\C#N)C(=O)NCC2CCCO2)cc1OC (stereo unspecified) | nt | 91 | 85 | 10 | -0.29 | -1
CN1C(=S)N(c2cccnc2)C(=O)/C1=C\c1ccc(C(C)(C)C)cc1 | -8 | nt | nt | 96* | -1.6 | 5
COc1ccccc1/C=C(/C(=O)OCC(=O)Nc1cc(C)ccc1C)c1ccccc1 | 17 | 78 | 76 | -3 | -0.74 | 3
Cc1cccc(/N=C/c2c(O)cc(C)oc2=O)n1 | nt | 107 | 104 | -5 | 0.21 | 7
C=CCn1c(SCc2cc(=O)n3cc(C)ccc3n2)nnc1-c1cccc(C)c1 | -15 | 96 | 90 | 52* | -0.87 | -7
Cc1cc(C)nc(N2CCCC(C(=O)NCc3ccccc3F)C2)n1 (stereo unspecified) | -13 | nt | nt | 0 | -1.4 | 4
Cc1nn(-c2ccccc2)c2c1C(=O)N(Cc1ccccc1)C(=O)C(C)(C)C2 | -37 | 82 | 84 | 84* | nt | -2
CCCCOC(=O)Nc1ccc(S(=O)(=O)Nc2cc(C)nc(C)n2)cc1 | -20 | 108 | 102 | -5 | nt | 0
Cc1ccc2cccc(OCCOCCOc3ccccc3Br)c2n1 | -10 | 60 | 52 | 67* | nt | -9
Cc1nc2cc(N3CCCCC3)c(NC(=O)c3ccncc3)cc2c(=O)n1Cc1ccc(Cl)cc1 | nt | 1.1* | 1.2* | 11 | -0.43 | 3
CCN(CC)S(=O)(=O)c1cccc(NC(=O)c2ccccc2Br)c1 | 77* | nt | nt | -3 | -0.35 | 2
CC(C)c1nc2cc3ccccc3cc2[nH]1 | 86* | 87 | 99 | 41 | -0.18 | 1
CC(C)(CSc1nncn1N)NS(=O)(=O)c1ccc(Cl)cc1 | 77* | 100 | 96 | -3 | nt | 1
CCOC(=O)Cn1nnnc1CN(Cc1ccccc1)Cc1cc2cc(CC)ccc2[nH]c1=O | 15 | 91 | 92 | 35 | -1.8 | 6
COc1ccc(-c2cc(C(F)F)n3ncc(C(=O)N4CCN5CCCC5C4)c3n2)cc1 (stereo unspecified) | -8 | 59 | 59 | 60* | -0.3 | -2
O=C(N/N=C/c1ccc(N2CCCCC2)o1)C(O)(c1ccccc1)c1ccccc1 | 11 | 89 | 95 | -1 | 0.32 | 2
CC(=O)OCC(=O)NCc1ccc2c(c1)OCO2 | nt | 108 | 106 | 4 | 0.73 | -2
COc1cccc(CN(Cc2ccco2)S(=O)(=O)c2ccc(S(=O)(=O)NCc3ccccc3)cc2)c1OC | -38 | 63 | 61 | 97* | nt | -3
CCOC(=O)/C(C#N)=C/c1ccc(OC)c(OC)c1 | nt | 102 | 106 | -1 | 0.13 | 2
Cn1c(/C=N/Nc2nc3ccccc3[nH]2)nc2ccccc21 | nt | nt | nt | 101* | 0.44 | -3
COc1ccc(/C=C/C(=O)c2ccc3c4c(cccc24)CC3)cc1OC | 16 | 16 | 14 | 60* | -0.92 | 2
C=CCc1ccccc1OCC(CN1CCCCC1)OC(C)=O (stereo unspecified) | nt | 103 | 88 | 65* | -1.2 | 2
Cc1ccc2c(c1)c1c(n2CC(O)CNC2CCCCC2)CCCC1 (stereo unspecified) | nt | nt | nt | 101* | -0.18 | -2
SMILES | INS promoter inh | PTEN del growth | HCT116 bCat-KO | L major viab | ROMK mod | p97 ATPase inh
O=C(Nc1c(C(=O)c2ccccc2)oc2ccccc12)c1cc(-c2ccccc2O)n[nH]1 | -17 | 1.8* | 1.9* | 22 | -0.47 | 2
CC/C(=N\NC(=O)c1ccncc1)C12CC3CC(CC(C3)C1)C2 | 3 | 103 | 100 | 89* | -0.34 | -1
COc1ccc(-c2cn(-c3ccc(C)cc3C)c(=O)[nH]2)cc1OC | -36 | nt | nt | -7 | -0.022 | 0
CCN(CC)S(=O)(=O)c1ccc(NC(=O)COC(=O)CNS(=O)(=O)/C=C/c2ccccc2)cc1 | nt | 95 | 91 | -4 | -0.51 | 3
CCN(C(=O)COC(=O)c1ccc(N2C(=O)c3ccccc3C2=O)cc1)C1CCS(=O)(=O)C1 (stereo unspecified) | nt | nt | nt | -1 | 0.35 | 6
O=C(NCCOc1nc(N2CCCCC2)nc(N2CCCCC2)n1)Nc1ccccc1 | nt | nt | nt | 37 | -0.057 | 2
Brc1ccc2ncnc(Nc3cccc4ccccc34)c2c1 | 10 | 71 | 74 | 25 | nt | 4
Cc1ccccc1OCCn1cnc2cc([N+](=O)[O-])ccc2c1=O | nt | nt | nt | 73* | 0.29 | -1
CSc1ccc(CN2CCC(C(=O)NCc3ccc(C)cc3)CC2)cc1 | nt | nt | nt | 92* | -0.66 | -5
COc1cc(/C=C2\SC(=O)N(CCN)C2=O)ccc1OS(=O)(=O)c1cc(C)ccc1C | nt | nt | nt | 100* | -1.3 | 5
Cn1c(Cl)cnc1C1CC(=O)c2cc(Cl)ccc2O1 (stereo unspecified) | nt | 1.8* | 2.8* | 100* | -0.93 | 6
CN(C)CCCN1c2ccccc2Sc2ccc(Cl)cc21 | -73 | 2.7*! | 1.8*! | 83* | nt | 8
O=C(CN1CCN(S(=O)(=O)c2ccccc2)CC1)NC(=O)NCc1ccco1 | nt | nt | nt | nt | nt | 1
O=C(NCCN1CCN(S(=O)(=O)c2ccc([N+](=O)[O-])cc2)CC1)C(=O)Nc1ccccc1 | nt | nt | nt | -3 | 0.33 | 1
Cc1nc2ccc(NC(=O)c3cccs3)cc2c(=O)n1Cc1ccc(Cl)cc1 | -17 | 20 | 16 | 16 | nt | -2
Cc1onc(-c2ccccc2Cl)c1C(=O)N/N=C(\N)COc1ccc(Cl)cc1 | 19 | 7 | 8 | 84* | nt | 1
COCCn1c(SCCN2CCCCC2)nc2ccccc2c1=O | nt | 96 | 90 | 100* | nt | 3
CCOC(=O)c1nc2c(ccc3ccccc32)cc1C | nt | nt | nt | nt | nt | -4
O=C(NCc1ccccc1)c1cc[n+](CC(=O)c2cccs2)cc1 | nt | nt | nt | nt | nt | -1
CC1(C)CC(=O)C(C(C2=C(O)CC(C)(C)CC2=O)c2ccc(O)c([N+](=O)[O-])c2)=C(O)C1 | -42 | nt | nt | -6 | 0.28 | 6
Cc1onc(-c2c(Cl)cccc2Cl)c1NC(=O)N1CCSCC1 | nt | nt | nt | nt | nt | 4
COc1cccc(CN2CCN(Cc3ccc(O)cc3)CC2CCO)c1 (stereo unspecified) | -41 | nt | nt | 69* | 0.39 | 5
Cc1ccc(C(=O)C[n+]2cccc(C(N)=O)c2)cc1 | nt | nt | nt | nt | nt | 7
COc1ccccc1N1CCN(C(=S)Nc2ccc3nc(N4CCOCC4)cc(C)c3c2)CC1 | 9 | nt | nt | 53* | 0.81 | -3
